# From PubChem BioAssay (NCATS)
# “And” between values parts separate entries of the source, which are not always exact repeats. Identical values can stand only once. A number with no mark means an inactive call. Records with an inconclusive call do not appear. Entries that show only a call come without a potency. The source made the active and inactive calls. Unless noted, the call rests on the fitted dose curve; in most records, active means well fitted curve in the direction sought with a large enough effect; inconclusive means small, poorly fitted or top-dose-only effect, or another doubt; inactive means no such curve, though single readings can be large; an effect the other way counts as inactive or inconclusive.
# Legend:
# [1] = biological target: Cytochrome P450 3A4 (Homo sapiens) (UniProt P08684); assay: qHTS Assay for Activators of Cytochrome P450 3A4 (AID 885); further: nearly all actives have a fitted effect of over 65% in size; further: potency means the concentration at half of the fitted maximal effect
# Outline: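 Human CYP3A4 (20 nM) with Luciferin-PPXE at 25 uM (its KM) in 200 mM KPO4; 10 min compound preincubation, then NADPH regeneration and 60 min reaction at RT. Luciferin read by luminescence; normalized to 57 uM ketoconazole full inhibition.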
# [2] = biological target: Muscarinic acetylcholine receptor M1 (Rattus norvegicus) (UniProt P08482); assay: qHTS Assay for Antagonists of Acetylcholine Muscarinic M1 Receptor: Measurement of IP-One Response (AID 944); further: nearly all actives have a fitted effect of over 75% in size; further: potency means the concentration at half of the fitted maximal effect
# Outline: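 CHO cells stably expressing rat M1, pretreated 10 min with compound, then stimulated 30 min with carbachol at EC80 (200 nM) in LiCl-containing buffer pH 7.4; IP1 accumulation read by HTRF competition (665/620 nm).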
# [3] = biological target: Luciferin 4-monooxygenase (Photinus pyralis) (UniProt P08659); assay: Biochemical firefly luciferase enzyme assay for NPC (AID 624030);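 further: purified P. pyralis luciferase at 10 nM with luciferin and ATP substrate; series mostly up to about 59 µM; nearly all actives have a fitted effect of over 70% in size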
# Outline: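 Direct inhibition of firefly luciferase enzyme (10 nM final, 50 mM Tris Acetate) assessed by luminescence within 5 minutes. Percent activity scaled between DMSO and PTC124 positive control, with concentration-effect curves classified by fit quality and response.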
# [4] = biological target: Muscarinic acetylcholine receptor M1 (Rattus norvegicus) (UniProt P08482); assay: qHTS Assay for Antagonists of Acetylcholine Muscarinic M1 Receptor: Kinetic Measurement of Intracellular Calcium Response (AID 943); further: nearly all actives have a fitted effect of over 75% in size; further: potency means the concentration at half of the fitted maximal effect
# Outline: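 CHO cells expressing rat M1 receptor, Fluo-4 loaded, preincubated 10 min with compound, then stimulated with EC80 carbachol (100 nM final). Kinetic calcium fluorescence over 4 min; response taken as peak over basal signal.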
# [5] = biological target: Cytochrome P450 2C9 (Homo sapiens) (UniProt P11712); assay: qHTS Assay for Inhibitors and Substrates of Cytochrome P450 2C9 (AID 883); further: nearly all actives have a fitted effect of over 60% in size
# Outline: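 Luminescent read-out of deoxyluciferin hydroxylation, normalized to 57uM sulphaphenazole (AC100). Reaction: 10nM enzyme, 100uM Luciferin-H (equal to KM), 25mM KPO4, 10 min compound preincubation, then 60 min with NADPH regeneration, both at 37C.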
# [6] = biological target: Cytochrome P450 2D6 (Homo sapiens) (UniProt P10635); assay: qHTS Assay for Inhibitors and Substrates of Cytochrome P450 2D6 (AID 891); further: nearly all actives have a fitted effect of over 60% in size; further: potency means the concentration at half of the fitted maximal effect
# Outline: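 Human CYP2D6 (5 nM) with 30 uM Luciferin-ME EGE (at Km) in 100 mM KPO4, compound preincubated 10 min, then NADPH regeneration system for 60 min at room temperature. Luciferin read by luminescence; normalized to 1.43 uM quinidine.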
# [7] = biological target: Cytochrome P450 2C19 (Homo sapiens) (UniProt P33261); assay: qHTS Assay for Inhibitors and Substrates of Cytochrome P450 2C19 (AID 899); further: nearly all actives have a fitted effect of over 60% in size; further: potency means the concentration at half of the fitted maximal effect
# Outline: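 Luminescence readout of luciferin formed from 10uM Luciferin-H EGE (KM level) by 5 nM CYP2C19 in 50mM KPO4. 60 min NADPH-driven reaction at 37C after 10 min compound preincubation; data scaled to 57uM ketoconazole inhibition.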
# [8] = qHTS Assay for Identification of Small Molecule Agonists for Hypoxia Response Element Signaling Pathway (AID 914; active means well fitted activation curve with a large enough effect in the signal ratio, with a control signal flat, not every such curve was filed as active; the % refers to the signal ratio; further: potency means the concentration at half of the fitted maximal effect); conditions: ME-180 (cervical carcinoma) HRE-bla reporter, beta-lactamase ratio, CoCl2, 17 h; activation: active compounds read high
# Outline: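 HRE-bla ME-180 cells with beta-lactamase reporter under hypoxia response element, compounds with EC50 CoCl2 for 17 hours at 37 C. CCF4 substrate, 460nm/530nm emission ratio gave %Activity; AC50 from titration series.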
# [9] = biological target: Pyruvate kinase (Leishmania mexicana) (UniProt Q27686); assay: qHTS Validation Assay for Activators of Leishmania Mexicana Pyruvate Kinase (AID 959); conditions: purified L. mexicana pyruvate kinase, enzyme activity
# Outline: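 Eight-point qHTS titrations in triplicate, data normalized to DMSO neutral control. Reaction: 0.2 nM LmPYK E451W mutant, 0.5 mM PEP, 0.1 mM ADP, 7 mM MgCl2, pH 7.2, one hour at room temperature; luminescent ATP detection.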
# [10] = biological target: Cytochrome P450 3A4 (Homo sapiens) (UniProt P08684); assay: qHTS Assay for Inhibitors and Substrates of Cytochrome P450 3A4 (AID 884); further: series mostly up to about 57 µM; nearly all actives have a fitted effect of over 50% in size
# Outline: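 20 nM human CYP3A4 with 25 uM Luciferin-PPXE (at KM) in 200 mM KPO4, preincubated 10 min with compound; NADPH regeneration started a 60 min RT reaction. Luciferin detected by luminescence, normalized to 57 uM ketoconazole as full inhibition.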
# [11] = biological target: Tyrosyl-DNA phosphodiesterase 1 (Homo sapiens) (UniProt Q9NUW8); assay: Confirmation Assay for Inhibitors of Tyrosyl-DNA Phosphodiesterase (TDP1) (AID 489007); conditions: recombinant human TDP1 enzymatic activity, dose-response; further: potency means the concentration at half of the fitted maximal effect; nearly all actives have a fitted effect of over 40% in size
# Outline: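 Recombinant human Tdp1 (1 nM final), expressed in E. coli, preincubated 15 min with compound. Then 15 nM 5'-biotin/3'-phosphotyrosine-FITC DNA substrate added for 5 min at room temperature. AlphaScreen beads (10 ug/ml) added for 10 min; cleavage gives signal loss.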
# [12] = biological target: Pyruvate kinase PKM (Homo sapiens) (UniProt P14618); assay: qHTS Assay for Inhibitors of Human Muscle Pyruvate Kinase (AID 958)
# Outline: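 ATP production by PKM2 detected via luciferase luminescence after 1 h room-temperature reaction (0.1 nM enzyme, PEP at Km 0.5 mM, ADP 0.1 mM, pH 7.2 imidazole buffer). Inhibition scaled to no-enzyme control; activation referenced to 0.3 nM enzyme wells.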
# [13] = qHTS Assay for Identification of Small Molecule Antagonists for Thrombopoietin (TPO) Signaling Pathway (AID 918); conditions: TPO-dependent cell signaling reporter, antagonist mode; further: potency means the concentration at half of the fitted maximal effect; nearly all actives have a fitted effect of over 60% in size
# Outline: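 Murine Ba/F3 cells expressing human TPO receptor and a Glycoprotein IIb promoter-luciferase reporter, IL-3-starved overnight, treated with compound plus TPO at EC50 (26 pM final). After 24 h at 37 C, luminescence read to detect inhibitors.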
# [14] = biological target: DNA dC->dU-editing enzyme APOBEC-3G (Homo sapiens) (UniProt Q9HC16); assay: qHTS for inhibitors of Vif-A3G interactions: Validation (AID 588379)
# Outline: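 HeLa cells stably expressing Vif and A3G-eYFP, 700 cells/well, incubated overnight at 37 deg C, then exposed to compound overnight at 37 deg C. Inhibition of Vif-mediated degradation read as increased yellow fluorescence (Ex 488/Em 500-530) by laser-scanning cytometry.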
# Cytochrome P450 2C9 (Homo sapiens), sequence (P11712 whole entry, looked up): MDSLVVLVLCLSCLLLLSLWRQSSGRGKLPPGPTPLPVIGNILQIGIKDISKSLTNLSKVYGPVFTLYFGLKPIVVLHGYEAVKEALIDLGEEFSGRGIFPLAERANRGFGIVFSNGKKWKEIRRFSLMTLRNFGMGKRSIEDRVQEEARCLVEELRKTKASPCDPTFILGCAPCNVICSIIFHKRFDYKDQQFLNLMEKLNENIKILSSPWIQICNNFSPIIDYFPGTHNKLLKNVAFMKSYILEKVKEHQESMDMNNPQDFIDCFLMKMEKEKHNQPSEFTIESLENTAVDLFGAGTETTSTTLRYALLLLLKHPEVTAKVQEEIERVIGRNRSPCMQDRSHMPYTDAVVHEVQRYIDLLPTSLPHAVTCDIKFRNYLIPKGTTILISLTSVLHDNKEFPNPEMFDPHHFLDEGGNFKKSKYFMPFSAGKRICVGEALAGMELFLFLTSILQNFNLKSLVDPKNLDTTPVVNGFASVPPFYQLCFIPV
# Muscarinic acetylcholine receptor M1 (Rattus norvegicus), sequence (P08482 whole entry, looked up): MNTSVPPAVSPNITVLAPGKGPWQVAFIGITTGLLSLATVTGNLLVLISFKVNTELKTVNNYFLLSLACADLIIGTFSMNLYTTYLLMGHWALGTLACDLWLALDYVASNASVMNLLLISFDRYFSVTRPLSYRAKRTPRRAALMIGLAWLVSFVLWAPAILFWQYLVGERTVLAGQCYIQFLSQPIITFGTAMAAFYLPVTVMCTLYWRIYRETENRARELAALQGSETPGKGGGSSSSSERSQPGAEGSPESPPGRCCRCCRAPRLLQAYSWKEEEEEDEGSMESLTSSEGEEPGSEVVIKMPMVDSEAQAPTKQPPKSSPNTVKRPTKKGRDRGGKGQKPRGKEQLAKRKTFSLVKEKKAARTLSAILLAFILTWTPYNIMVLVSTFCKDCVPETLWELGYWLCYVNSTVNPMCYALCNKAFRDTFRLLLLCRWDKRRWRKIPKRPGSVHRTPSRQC
# Cytochrome P450 2C19 (Homo sapiens), sequence (P33261 whole entry, looked up): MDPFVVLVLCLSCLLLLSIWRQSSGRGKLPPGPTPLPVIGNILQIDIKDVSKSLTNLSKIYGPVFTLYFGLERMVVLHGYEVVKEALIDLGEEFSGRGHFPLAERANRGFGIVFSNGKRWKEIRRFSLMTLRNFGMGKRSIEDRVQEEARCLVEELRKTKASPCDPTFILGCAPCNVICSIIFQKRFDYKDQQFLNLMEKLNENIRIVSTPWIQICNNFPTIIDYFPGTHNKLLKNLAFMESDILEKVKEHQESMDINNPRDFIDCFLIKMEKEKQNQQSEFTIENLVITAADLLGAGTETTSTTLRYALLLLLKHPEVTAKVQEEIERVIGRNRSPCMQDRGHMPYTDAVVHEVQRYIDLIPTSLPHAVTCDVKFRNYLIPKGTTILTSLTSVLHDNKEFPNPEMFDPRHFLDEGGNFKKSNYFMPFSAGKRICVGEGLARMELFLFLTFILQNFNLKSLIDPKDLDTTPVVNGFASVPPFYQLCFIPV
# Luciferin 4-monooxygenase (Photinus pyralis), sequence (P08659 whole entry, looked up): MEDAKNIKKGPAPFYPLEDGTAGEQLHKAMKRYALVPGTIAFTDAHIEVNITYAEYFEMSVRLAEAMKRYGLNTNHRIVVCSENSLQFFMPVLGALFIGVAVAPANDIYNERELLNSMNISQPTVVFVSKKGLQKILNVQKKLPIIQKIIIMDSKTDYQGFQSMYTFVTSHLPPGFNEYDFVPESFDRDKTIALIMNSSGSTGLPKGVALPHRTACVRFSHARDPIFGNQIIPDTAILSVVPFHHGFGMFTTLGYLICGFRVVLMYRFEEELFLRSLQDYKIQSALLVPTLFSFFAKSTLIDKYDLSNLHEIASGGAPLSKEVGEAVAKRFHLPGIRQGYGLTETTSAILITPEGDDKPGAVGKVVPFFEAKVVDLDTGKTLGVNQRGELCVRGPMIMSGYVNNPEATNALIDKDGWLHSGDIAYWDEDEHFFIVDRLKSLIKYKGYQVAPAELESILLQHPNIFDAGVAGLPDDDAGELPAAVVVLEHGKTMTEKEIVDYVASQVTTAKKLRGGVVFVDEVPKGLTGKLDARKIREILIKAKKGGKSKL
# Cytochrome P450 2D6 (Homo sapiens), sequence (P10635 whole entry, looked up): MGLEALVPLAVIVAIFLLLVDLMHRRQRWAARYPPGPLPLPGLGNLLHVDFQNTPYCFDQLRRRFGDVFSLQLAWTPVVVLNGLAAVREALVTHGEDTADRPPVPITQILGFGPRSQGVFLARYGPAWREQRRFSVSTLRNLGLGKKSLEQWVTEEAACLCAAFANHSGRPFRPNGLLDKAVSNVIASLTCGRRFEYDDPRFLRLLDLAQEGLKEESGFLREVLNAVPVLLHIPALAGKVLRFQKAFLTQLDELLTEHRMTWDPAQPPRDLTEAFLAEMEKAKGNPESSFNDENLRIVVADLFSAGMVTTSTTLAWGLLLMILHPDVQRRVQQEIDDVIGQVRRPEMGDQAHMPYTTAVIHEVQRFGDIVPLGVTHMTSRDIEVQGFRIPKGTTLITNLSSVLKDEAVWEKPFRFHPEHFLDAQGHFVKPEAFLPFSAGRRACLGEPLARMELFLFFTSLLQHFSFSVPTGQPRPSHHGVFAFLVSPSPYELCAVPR
# Pyruvate kinase (Leishmania mexicana), sequence (Q27686 2-499 E452W): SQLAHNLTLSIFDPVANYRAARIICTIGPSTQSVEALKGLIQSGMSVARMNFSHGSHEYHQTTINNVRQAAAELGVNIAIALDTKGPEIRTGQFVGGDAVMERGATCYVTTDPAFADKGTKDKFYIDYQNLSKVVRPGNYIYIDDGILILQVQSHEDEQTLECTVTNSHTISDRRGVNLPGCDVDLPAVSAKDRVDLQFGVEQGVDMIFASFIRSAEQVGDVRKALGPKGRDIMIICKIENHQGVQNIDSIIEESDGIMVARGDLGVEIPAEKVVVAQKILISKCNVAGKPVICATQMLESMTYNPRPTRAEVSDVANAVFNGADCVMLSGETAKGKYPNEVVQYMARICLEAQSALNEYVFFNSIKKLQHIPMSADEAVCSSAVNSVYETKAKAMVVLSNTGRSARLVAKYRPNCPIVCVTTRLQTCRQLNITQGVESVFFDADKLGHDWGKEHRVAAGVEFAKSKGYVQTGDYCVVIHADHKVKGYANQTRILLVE
# Cytochrome P450 3A4 (Homo sapiens), sequence (P08684 whole entry, looked up): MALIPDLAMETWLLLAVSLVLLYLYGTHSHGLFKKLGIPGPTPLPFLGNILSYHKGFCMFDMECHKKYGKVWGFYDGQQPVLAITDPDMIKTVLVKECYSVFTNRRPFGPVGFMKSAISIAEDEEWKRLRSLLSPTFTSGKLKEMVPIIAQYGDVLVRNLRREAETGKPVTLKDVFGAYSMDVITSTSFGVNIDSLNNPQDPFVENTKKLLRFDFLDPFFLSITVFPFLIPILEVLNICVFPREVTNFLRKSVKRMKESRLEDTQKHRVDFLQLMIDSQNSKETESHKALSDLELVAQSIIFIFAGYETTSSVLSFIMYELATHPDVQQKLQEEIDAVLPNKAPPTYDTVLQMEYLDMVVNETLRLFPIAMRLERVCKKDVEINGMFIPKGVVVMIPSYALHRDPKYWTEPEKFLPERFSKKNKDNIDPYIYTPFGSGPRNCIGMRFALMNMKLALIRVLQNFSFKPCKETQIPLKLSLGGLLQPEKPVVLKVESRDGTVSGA
# Pyruvate kinase PKM (Homo sapiens), sequence (P14618 whole entry, looked up): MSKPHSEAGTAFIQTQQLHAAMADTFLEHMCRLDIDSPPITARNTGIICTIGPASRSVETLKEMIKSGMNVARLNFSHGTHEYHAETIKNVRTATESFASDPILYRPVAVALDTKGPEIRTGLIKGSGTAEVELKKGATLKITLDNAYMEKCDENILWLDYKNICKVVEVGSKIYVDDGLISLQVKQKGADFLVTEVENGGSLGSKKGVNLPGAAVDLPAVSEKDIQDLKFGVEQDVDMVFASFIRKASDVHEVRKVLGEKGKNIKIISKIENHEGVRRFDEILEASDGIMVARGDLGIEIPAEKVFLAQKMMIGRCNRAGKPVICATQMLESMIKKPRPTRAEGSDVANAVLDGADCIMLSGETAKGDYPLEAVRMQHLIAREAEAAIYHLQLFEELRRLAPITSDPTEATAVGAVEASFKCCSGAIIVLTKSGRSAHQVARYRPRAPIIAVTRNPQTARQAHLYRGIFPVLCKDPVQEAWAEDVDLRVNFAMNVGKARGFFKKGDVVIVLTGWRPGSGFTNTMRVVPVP
# Tyrosyl-DNA phosphodiesterase 1 (Homo sapiens), sequence (Q9NUW8 whole entry, looked up): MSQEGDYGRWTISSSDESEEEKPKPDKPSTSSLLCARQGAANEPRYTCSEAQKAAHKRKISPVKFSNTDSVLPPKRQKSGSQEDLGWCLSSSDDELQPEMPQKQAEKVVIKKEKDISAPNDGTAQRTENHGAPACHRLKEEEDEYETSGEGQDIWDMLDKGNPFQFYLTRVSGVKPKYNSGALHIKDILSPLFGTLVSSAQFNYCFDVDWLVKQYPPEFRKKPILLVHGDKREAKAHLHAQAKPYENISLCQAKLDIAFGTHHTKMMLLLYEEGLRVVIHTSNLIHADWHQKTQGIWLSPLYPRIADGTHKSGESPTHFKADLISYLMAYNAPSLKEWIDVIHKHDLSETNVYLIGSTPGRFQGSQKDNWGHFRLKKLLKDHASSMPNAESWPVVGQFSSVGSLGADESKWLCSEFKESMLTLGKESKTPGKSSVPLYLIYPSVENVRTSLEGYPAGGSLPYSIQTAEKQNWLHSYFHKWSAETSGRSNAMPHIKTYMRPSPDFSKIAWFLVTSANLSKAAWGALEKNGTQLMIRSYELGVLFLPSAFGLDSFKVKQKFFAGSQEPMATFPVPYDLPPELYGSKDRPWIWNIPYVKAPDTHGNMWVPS
compound,measurement,setting,value
CN1Cc2c(N)cccc2[C@H](c2ccccc2)C1,Potency,[1],inactive
same,Potency,[2],inactive
CC(C)(C)NC[C@H](O)c1cc(O)cc(O)c1,outcome,[3],inactive
N[C@H](C(=O)N[C@@H]1C(=O)N2C(C(=O)O)=C(Cl)CS[C@@H]12)c1ccccc1,Potency,[4],inactive
C[C@@]12CCC(=O)C=C1CC[C@@H]1[C@@H]2[C@H](O)C[C@]2(C)[C@@H]1CC[C@]2(O)C(=O)CO,Potency,[5],inactive
same,Potency,[6],inactive
same,Potency,[7],inactive
C[C@@H]1c2cccc(O)c2C(O)=C2C(=O)[C@@]3(O)C(O)=C(C(N)=O)C(=O)[C@@H](N(C)C)[C@@H]3[C@@H](O)[C@@H]21,Potency,[4],inactive
same,Potency,[2],inactive
C[C@@H](COc1ccccc1)N(CCCl)Cc1ccccc1,Potency,[6],158 nM (active)
same,Potency,[7],2 µM (active)
CC(=O)OCC1=C(C(=O)O)N2C(=O)[C@@H](NC(=O)Cc3cccs3)[C@@H]2SC1,Potency,[1],inactive
same,activation,[8],-3.21% and -0.503%
same,Potency,[4],inactive
same,Potency,[2],inactive
same,Potency,[9],25.1 µM (active)
O=c1c(-c2cccs2)nc2cnc(Oc3cccc(Cl)c3)nc2n1C1CC1,Potency,[8],3.16 µM (active)
Cc1cccc(C)c1OC[C@H](C)N,Potency,[5],inactive
same,Potency,[10],inactive
same,activation,[8],-2.33% and -23.1%
same,Potency,[2],inactive
C[C@@H](CCc1ccccc1)NC[C@H](O)c1ccc(O)c(C(N)=O)c1,Potency,[2],inactive
NC(=O)c1cc[n+](CC2=C(C(=O)O)N3C(=O)[C@@H](NC(=O)[C@H](c4ccccc4)S(=O)(=O)[O-])[C@@H]3SC2)cc1,Potency,[4],inactive
same,Potency,[9],3.16 µM (active)
same,Potency,[11],12.6 µM (active)
C[C@@]12CCC(=O)C=C1CC[C@H]1[C@H]3CC[C@](O)(C(=O)CO)[C@]3(C)CC(=O)[C@@H]12,Potency,[5],inactive
same,Potency,[6],inactive
same,Potency,[7],inactive
C[C@@H]1COc2c(N3CCN(C)CC3)c(F)cc3c(=O)c(C(=O)O)cn1c23,Potency,[2],inactive
O=C(c1ccccc1)c1ccc2n1CC[C@H]2C(=O)O,Potency,[2],inactive
O=C(O)/C=C\c1ccc(O)c(O)c1,Potency,[5],inactive
same,Potency,[6],inactive
same,Potency,[7],inactive
CC(=O)O[C@]1(C(C)=O)CC[C@@H]2[C@@H]3C=C(Cl)C4=CC(=O)[C@H]5C[C@@H]5[C@]4(C)[C@H]3CC[C@]21C,Potency,[1],3.16 µM (active) and 10 µM (active)
CN1C(=O)CC[C@@H]1c1cccnc1,Potency,[5],inactive
same,Potency,[1],inactive
same,Potency,[7],inactive
same,Potency,[4],inactive
same,Potency,[2],inactive
O=C(O)CNC(=O)[C@@H](CS)Cc1ccccc1,Potency,[4],inactive
CC(C)(Oc1ccc([C@@H]2CC2(Cl)Cl)cc1)C(=O)O,activation,[8],-18.9%
CO/N=C(\C(=O)N[C@@H]1C(=O)N2C(C(=O)O)=C(COC(C)=O)CS[C@@H]12)c1csc(N)n1,Potency,[7],inactive
same,Potency,[2],inactive
same,outcome,[12],inactive
same,Potency,[9],25.1 µM (active)
c1ccc([C@@H]2CN3CCSC3=N2)cc1,Potency,[2],inactive
C[C@@H](C[N+](C)(C)C)OC(N)=O,Potency,[5],inactive
same,Potency,[4],inactive
same,Potency,[2],inactive
CCCN[C@@H](C)C(=O)Nc1ccccc1C,outcome,[3],inactive
CCn1cc(C(=O)O)c(=O)c2cc(F)c(N3CCN[C@@H](C)C3)c(F)c21,Potency,[2],inactive
COc1cc(=O)n(C)c2c(OC[C@@H](O)C(C)(C)O)cccc12,Potency,[5],inactive
same,Potency,[1],inactive
same,Potency,[6],inactive
same,Potency,[7],inactive
same,Potency,[4],inactive
same,Potency,[2],inactive
CCCN[C@@H](C)C(=O)Nc1c(C)csc1C(=O)OC,Potency,[1],inactive
same,outcome,[3],inactive
COc1ccccc1OC[C@H](O)COC(N)=O,outcome,[3],inactive
CN(C)CC[C@@H](c1ccccc1)c1ccccn1,Potency,[10],inactive
same,Potency,[4],11.2 µM (active)
same,Potency,[2],10 µM (active)
CC1(C)O[C@@H]2C[C@H]3[C@H]4C[C@H](F)C5=CC(=O)C=C[C@@]5(C)[C@@H]4[C@H](O)C[C@]3(C)[C@]2(C(=O)CO)O1,Potency,[1],inactive
same,Potency,[7],inactive
same,outcome,[3],inactive
C[C@H](NCCc1ccc(O)cc1)[C@@H](O)c1ccc(O)cc1,Potency,[4],12.6 µM (active)
COc1c(O)cc2c(c1O)[C@@H]1O[C@@H](CO)[C@@H](O)[C@@H](O)[C@@H]1OC2=O,activation,[8],14.6%
same,outcome,[3],inactive
CCN(CC)CC#CCOC(=O)[C@@](O)(c1ccccc1)C1CCCCC1,Potency,[1],inactive
CCN(CC)CCC[C@H](C)Nc1ccnc2cc(Cl)ccc12,Potency,[4],5.01 µM (active)
same,outcome,[3],inactive
O=c1[nH]c(=O)n([C@@H]2C[C@H](O)[C@H](CO)O2)cc1I,outcome,[3],inactive
CN[C@@H]1[C@H](O[C@@H]2O[C@H](CO)[C@@H](N)[C@H](O)[C@@H]2O)O[C@H]2C[C@@H](N)[C@@H](O[C@H]3[C@@H](O)[C@H](O)[C@H](N)C[C@@H]3N)O[C@H]2[C@H]1O,outcome,[3],inactive
CC(C)COC[C@H](CN(Cc1ccccc1)c1ccccc1)N1CCCC1,Potency,[1],inactive
same,Potency,[6],15.8 nM (active)
same,Potency,[4],inactive
same,Potency,[2],inactive
CN(N=O)C(=O)N[C@H]1[C@@H](O)[C@H](O)[C@H](CO)O[C@@H]1O,outcome,[3],inactive
OCCN1CCN(CC/C=C2\c3ccccc3Sc3ccc(C(F)(F)F)cc32)CC1,Potency,[1],inactive
same,Potency,[4],0.891 µM (active)
same,Potency,[2],5.01 µM (active)
CC[C@H](NC(C)C)[C@H](O)c1ccc(O)c(O)c1,Potency,[1],inactive
same,Potency,[4],inactive
same,Potency,[2],inactive
C[C@@H](CN(C)C)CN1c2ccccc2CCc2ccccc21,Potency,[1],inactive
same,Potency,[6],5010 nM (active)
same,Potency,[4],0.141 µM (active)
same,Potency,[2],0.126 µM (active)
C[C@@]12CC[C@@H]3c4ccc(O)cc4CC[C@H]3[C@H]1CC[C@H]2O,Potency,[5],inactive
same,Potency,[6],inactive
CN(C)CCO[C@](C)(c1ccccc1)c1ccccn1,outcome,[3],inactive
CCN(CC)CCC[C@H](C)Nc1c2ccc(Cl)cc2nc2ccc(OC)cc12,Potency,[1],inactive
same,Potency,[6],199 nM (active) and 126 nM (active)
same,Potency,[13],10 µM (active)
same,outcome,[3],inactive
CN1CCc2cccc3c2[C@@H]1Cc1ccc(O)c(O)c1-3,Potency,[13],12.6 µM (active)
same,Potency,[2],inactive
same,outcome,[12],inactive
same,outcome,[14],inactive
CCC[C@H]1C(=O)N2C(N(C)C)=Nc3ccc(C)cc3N2C1=O,outcome,[3],inactive
NS(=O)(=O)c1cc([C@@]2(O)NC(=O)c3ccccc32)ccc1Cl,outcome,[3],inactive
